{"source": "PubChem BioAssay (NCATS)", "note": "Records with an inconclusive call do not appear. Calls of active or inactive are those of the source. The call rests on the fitted dose curve; in most records, active means well fitted activation curve with a large enough effect; inconclusive means small, poorly fitted or top-dose-only effect, or another doubt; inactive means no such curve, though single readings can be large or run the other way. Potency means the concentration at half of the fitted maximal effect."}
{"target": "Rap guanine nucleotide exchange factor 3 (Homo sapiens) (UniProt O95398)", "assay": "Counterscreen qHTS for agonist of cAMP-regulated guanine nucleotide exchange factor 3 (EPAC1) (AID 1645889); further: nearly all actives have a fitted effect of over 40% in size; on activation: % of control where 0% means no effect", "conditions": "EPAC1 Rap1B-BODIPY-GDP exchange, fluorescence; series mostly up to 154 µM; activation: at the top concentration", "source_text": "Assay Provider (PI): Xiaodong Cheng Ph.D. The University of Texas Medical Branch, […], TX MLPCN Grant: NS066510 In multi-cellular eukaryotic organisms, the effects of cAMP are transduced by two ubiquitously-expressed intracellular cAMP receptors, the classic protein kinase A/cAMP-dependent protein kinase (PKA/cAPK) and the more recently discovered exchange protein directly activated by cAMP/cAMP-regulated guanine nucleotide exchange factor (EPAC/cAMP-GEF). Both PKA and EPAC are ubiquitously expressed in all tissues, and an increase in intracellular cAMP levels will lead to the activation of both PKA and EPAC. Therefore, careful dissections of the individual role and relative contribution of EPAC and PKA within the overall cAMP signaling in various model systems are critical for further elucidating the mechanism of cAMP signaling. To date no EPAC-specific antagonists and agonist, as well as isoform-specific agonists have been reported, and developing EPAC-specific pharmacological probes to determine the physiological functions that EPAC play in the overall cAMP-mediated signaling remains a major challenge within the research field. Furthermore, identified regulators of EPAC may lead to new mechanism-based therapeutic strategies specifically targeting the EPAC / cAMP-signaling components as EPAC has been implicated to play important roles in major human pathological conditions such as diabetes, heart disease, and cancer. This qHTS will be used to screen the Molecular Libraries Small Molecule Repository (MLSMR) as a concentration-titration series using the NCGC unique quantitative screening (qHTS) platform to find activators for EPAC1. In addition, this assay will also be used as a counterscreen for the EPAC2 qHTS. This fluorescent based assay is developed and validated for EPAC1 that measures exchange using EPAC effector Rap1 complex with BODIPY-GDP, a GDP analog with a tethered fluorophores. Activators are identified by monitoring the change in fluorescence signal as the exchanged free BODIPY-GDP has a reduced fluorescence compared to Rap1-bound BODIPY-GDP. Increase in signal (activation) is the desired outcome for the EPAC1 agonist while no activity in this assay is desired for the EPAC2 agonist counterscreen. Reference: [1] de Rooij, J., Zwartkruis, F. J., Verheijen, M. H., Cool, R. H., Nijman, S. M., Wittinghofer, A., and Bos, J.L. (1998) Nature 396, 474-477. Kawasaki, H., Springett, G. M., Mochizuki, N., Toki, S., Nakaya, M., Matsuda, M., Housman, D. E., and Graybiel, A. M. (1998) Science 282, 2275-2279.\nEPAC1 Counterscreen PROTOCOL TABLE SEQUENCE No. (e.g., 1, 2, 3, etc.); […] (e.g., Cells, Incubation, Reagent, etc.); VALUE and DESCRIPTION. 1. Reagent. 3 uL. [1x] 250 nM Rap1B-BODIPY-GDP, and 50 uM GDP. 2a. Compound. 23 nL. Control 6,572 uM cAMP (working concentration). 2b, 2c. Compound. 23 nL. Control activator and inhibitor; 234 - 30,000 uM cAMP and 16.4 - 10,000 uM. 2d. Compound. 46 nL. MLSMR follow-up library; 0.64 - 10,000 uM. 3. Time. 15 sec, 1000rpm. Centrifuge. 4. Time. 5 min. Incubation at room temperature. 5. Detector. Fluorescence. (Read 1), Ex/Em = 480 nm / 540 nm. 6. Time. 30 min. Incubation at room temperature. 7. Detector. Fluorescence. (Read 2), Ex/Em = 480 nm/ 540 nm. 8. Reagent. 1uL. Dispense either [4x] 10 uM cAMP or buffer. 9. Time. 15 sec, 1000 rpm. Centrifuge. 10. Time. 5 min. Incubation at room temperature. 11. Detector. Fluorescence. (Read 3), Ex/Em = 480 nm / 540 nm. 12. Time. 30 min. Incubation at room temperature. 13. Detector. Fluorescence. (Read 4), Ex/Em = 480 nm / 540 nm. NOTES (numbers refer to Sequence numbers above; values are from representative experiments) 1. Medium-binding black solid-bottom Greiner plates (789176-F). Dispense 3 uL of [1x] 250 nM Rap1B-BODIPY-GDP, and 50 uM GDP into columns 1 to 48. 2a. Control compound cAMP (6,572 uM, column 3, rows 1 to 32) single pin-transferred for a [final] of 50 uM. 2b. […]"}
{"smiles": "COC(=O)c1c(NC(=O)c2ccc(S(=O)(=O)N3CCCCC3C)cc2)sc2c1CCN(C(C)C)C2", "note": "(stereo not given)", "Potency": "79.4 µM (active)"}
{"smiles": "COc1cccc(NS(=O)(=O)c2ccc3c(c2)C2C=CCC2C(c2ccc(C(=O)O)cc2)N3)c1", "note": "(stereo not given)", "activation": "19.3% (inactive)"}
{"smiles": "CCc1nnc(NS(=O)(=O)c2ccc(NCc3cc(Cl)ccc3O)cc2)s1", "activation": "11.7% [at 30.8 µM] (inactive)"}
{"smiles": "CCN(CC)c1ccc2cc(C(=O)Nc3ccccn3)c(=O)oc2c1", "activation": "24.2% (inactive)"}
{"smiles": "CCOC(=O)c1c(NC(=O)c2ccc(S(=O)(=O)N(C)CC3CCCO3)cc2)sc2c1CCN(C)C2", "note": "(stereo not given)", "activation": "-82.7% (inactive)"}
{"smiles": "CCN1CCN(c2ccc(S(=O)(=O)N3CCOCC3)cc2NC(=O)c2cc(Cl)nc3ccccc23)CC1", "activation": "5.03% [at 30.8 µM] (inactive)"}
{"smiles": "CC1CCN(C2(O)C(=O)Nc3ccc(Br)cc32)CC1", "note": "(stereo not given)", "activation": "-4.09% (inactive)"}
{"smiles": "O=C(NC1CCC(O)CC1)c1ccc(S(=O)(=O)NCc2ccco2)cc1", "note": "(stereo not given)", "activation": "11.1% (inactive)"}
{"smiles": "COc1ccc(-c2nn(-c3ccccc3)cc2/C=C2/SC(=S)N(CCCC(=O)O)C2=O)c(C)c1", "activation": "24.8% (inactive)"}
{"smiles": "O=C1C2CCCN2C(c2ccccc2F)N1c1cccc(Cl)c1", "note": "(stereo not given)", "activation": "9.98% [at 30.8 µM] (inactive)"}
{"smiles": "O=C(Nc1ccc2nc3n(c(=O)c2c1)CCCCC3)c1c(F)ccc([N+](=O)[O-])c1F", "activation": "28.8% (inactive)"}
{"smiles": "CCOC(=O)c1c(C)[nH]c(C(=O)OCC(=O)Nc2sccc2C(N)=O)c1C", "activation": "15.2% (inactive)"}
{"smiles": "CC(C)C(NC(=O)C1CC(=O)N(Cc2ccccc2)C1)c1nc2ccccc2[nH]1", "note": "(stereo not given)", "activation": "-4.59% (inactive)"}
{"smiles": "Cc1ccc(-c2noc(CSc3nnnn3C3CCCCC3)n2)cc1", "activation": "1.66% (inactive)"}
{"smiles": "COc1ccc(N=Nc2nc3cc(Br)c(Br)cc3n2C)c(OC)c1", "Potency": "12.6 µM (active)"}
{"smiles": "Cc1c(Cl)cccc1NC(=O)Nc1cccnc1", "activation": "0.093% (inactive)"}
{"smiles": "CCCCNC(=O)c1cc(-c2ccc3c(c2)OCO3)on1", "activation": "5.09% (inactive)"}
{"smiles": "CC(=O)N1CCN(C(=O)c2[nH]c(C(F)(F)F)nc2-c2ccccc2)CC1", "activation": "-17.3% (inactive)"}
{"smiles": "CS(=O)(=O)c1ccc(C(=O)OCc2nnc(-c3ccccc3)o2)cc1[N+](=O)[O-]", "activation": "6.94% (inactive)"}
{"smiles": "C[C@@H]1CC=C[C@@H]2[C@H]1C(=O)N(Cc1ccccc1)[C@H]2c1ccccc1Br", "activation": "1.52% (inactive)"}
{"smiles": "COc1ccc(/C(N)=N/OC(=O)c2ccc(C)c([N+](=O)[O-])c2)cc1", "activation": "16.7% [at 30.8 µM] (inactive)"}
{"smiles": "CCOC(=O)/C(C#N)=C\\c1ccc(N2CCN(C/C=C/c3ccccc3)CC2)cc1", "Potency": "70.8 µM (active)"}
{"smiles": "COc1ccc(N2C(=O)[C@H]3CCC=C[C@H]3[C@@H]2c2ccccc2Br)cc1", "activation": "3.3% (inactive)"}
{"smiles": "Cc1ccc(-c2nn(-c3ccccc3)cc2C=C2SC(=S)N(CCS(=O)(=O)O)C2=O)cc1", "activation": "28% [at 30.8 µM] (inactive)"}
{"smiles": "O=C(/C=C/c1ccco1)N1CCCC(c2ccccc2)C1", "note": "(stereo not given)", "activation": "17.2% (inactive)"}
{"smiles": "COc1ccccc1/C=C1\\SC(=S)N(CCC(=O)Nc2ccc(C(=O)O)c(O)c2)C1=O", "activation": "10.4% [at 30.8 µM] (inactive)"}
{"smiles": "Cc1ccc(-c2ccc(CCC(=O)O)n2-c2ccc(C(C)C)cc2)cc1", "activation": "13.3% (inactive)"}
{"smiles": "Cn1cc(/C=C2\\SC(=S)N(NC(=O)c3ccccc3Cl)C2=O)c2ccccc21", "Potency": "63.1 µM (active)"}
{"smiles": "COc1ccc(NC(=O)CN2CCN(c3c(C)cc(C)cc3C)CC2)cc1", "activation": "16.1% [at 30.8 µM] (inactive)"}
{"smiles": "C[C@H](c1ccccc1)N1C[C@H](COCc2ccccc2)Oc2cc(N3CC[C@@H](O)C3)ccc2S1(=O)=O", "activation": "20% [at 30.8 µM] (inactive)"}
{"smiles": "CCOC(=O)c1c(NC(=O)C2C3C=CC(C3)C2C(=O)O)sc2c1CCC(CC)C2", "note": "(stereo not given)", "activation": "6.05% (inactive)"}
{"smiles": "COc1ccccc1N(C)S(=O)(=O)c1ccc(C(=O)NC2CCCCC2)cc1", "activation": "18.9% (inactive)"}
{"smiles": "CC(C)(C)c1ccc(S(=O)(=O)NC(=O)C2(C)CCN2C(=O)Cc2ccc(-c3ccccc3)cc2)cc1", "note": "(stereo not given)", "activation": "6.27% [at 30.8 µM] (inactive)"}
{"smiles": "Cc1ccc2oc(C(=O)N3CCCCCC3)c(C)c2c1", "activation": "10.2% (inactive)"}
{"smiles": "CN(CC(=O)Nc1ccc(Cl)c(C(F)(F)F)c1)C(=O)c1ccc2c(c1)OCCO2", "activation": "-21.7% (inactive)"}
{"smiles": "CCOC(=O)C1CCc2c(ccc3ccccc23)N1CCC#N", "note": "(stereo not given)", "activation": "2.64% [at 30.8 µM] (inactive)"}
{"smiles": "O=C(N/N=C/c1ccccc1O)/C(=C/c1ccccc1)CCO", "activation": "-1.73% (inactive)"}
{"smiles": "C=CC[C@@H](Cc1ccc(F)cc1)C(=O)OC[C@@H]1CCCN1C(=O)[C@@H](CC=C)CC(=O)N(CCO)Cc1ccccc1", "activation": "7.99% (inactive)"}
{"smiles": "Cc1ccc(-n2nc3c(=O)n(CCCC(=O)NCc4ccc(F)cc4)nc(C)c3c2C)cc1", "activation": "9.45% (inactive)"}
{"smiles": "COCc1cc(C)nc(SCC(=O)c2ccc(O)c(O)c2)c1C#N", "activation": "3.89% (inactive)"}
